# Assay results as given in PubChem BioAssay AID1376 (SRMLSC, 2008).
# Among all 220,000 compounds or so, about 530 (0.24%) were called active. Shown is part of a subset that was picked to be rich in actives. Entries with a potency or affinity are not part of this list. Values without a mark were called inactive. Cut-off read from the data, not from the text of the source: active = inhibition above about 13%; inconclusive = no clear call, values can overlap the other calls; inactive = below that.
# Molecular target: Bifunctional protein GlmU (Mycobacterium tuberculosis (strain ATCC 25618 / H37Rv)) (UniProt P9WMN3)
# Sequence (P9WMN3 whole entry, looked up): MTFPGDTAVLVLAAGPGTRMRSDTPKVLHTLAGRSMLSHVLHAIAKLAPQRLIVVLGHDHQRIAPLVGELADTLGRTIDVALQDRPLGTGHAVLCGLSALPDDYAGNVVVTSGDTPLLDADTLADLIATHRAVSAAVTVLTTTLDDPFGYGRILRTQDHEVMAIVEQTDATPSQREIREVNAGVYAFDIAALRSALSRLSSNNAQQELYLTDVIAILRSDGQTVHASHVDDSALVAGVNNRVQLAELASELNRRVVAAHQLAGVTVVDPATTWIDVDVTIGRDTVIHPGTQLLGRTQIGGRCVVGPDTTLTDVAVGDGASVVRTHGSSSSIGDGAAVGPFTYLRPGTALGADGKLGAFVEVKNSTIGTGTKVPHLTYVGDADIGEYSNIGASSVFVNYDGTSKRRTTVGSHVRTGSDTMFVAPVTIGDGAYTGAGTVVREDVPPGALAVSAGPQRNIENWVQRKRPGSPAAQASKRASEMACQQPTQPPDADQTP
# Assay: inhibition of mycobacterial GlmU enzyme – biochemical, glucosamine-1-phosphate acetyltransferase (AID 1376);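 note: 0% = complete reaction with vehicle and 100% = reaction without substrate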
# Details: M. tuberculosis GlmU acetyltransferase enzyme assay; active compounds read high;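 tested at 30 µM in the primary screen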
row,Compound,inhibition
1,COc1ccc(N=c2ssnc2Cl)cc1,5.49%
2,Cc1cc(C(=O)O)ccc1-c1ccc(/C=C2\NC(=O)N(Cc3ccc(F)cc3)C2=O)o1,13.9% (active)
3,Cc1ccc(OCc2ccc(C(=O)Nc3nc4ccccc4n3Cc3ccccc3)o2)c([N+](=O)[O-])c1,-4.38%
4,Cc1ccc(C(=O)NC(C)CCc2ccccc2)cc1[N+](=O)[O-] (stereo not given),3.64%
5,CCN1CCN(CCC2Oc3cc([N+](=O)[O-])ccc3NC2=O)CC1 (stereo not given),-2.08%
6,CCCCN(CC)CCNC(=O)c1cn(-c2ccc(Cl)cc2)c(=O)c2ccccc12,-2.06%
7,CCOC(=O)Cn1c(-c2ccccc2)ccc(C#N)c1=O,-5.69%
8,COC(=O)Cc1c(O)ccn(Cc2ccc3c(c2)OCO3)c1=O,-0.24%
9,Cc1noc(NS(=O)(=O)c2ccc(N/C=C\C(=O)c3ccccc3)cc2)c1C,1.37%
10,Cc1sc2ncnc(OCC(=O)N3CCN(S(=O)(=O)c4ccccc4)CC3)c2c1C,-1.45%
11,CC(CCc1ccccc1)NC(=O)c1ccccc1 (stereo not given),-2.82%
12,Cc1cc(C)c(NC2=NS(=O)(=O)c3ccccc32)c(C)c1,0.24%
13,CCn1c(SCC(=O)NCCc2ccccc2)nnc1C(C)C,1.51%
14,Clc1ccc(Cn2nc(-c3ccccc3)nc2-c2ccccc2)cc1,7.14%
15,CCCCCCNCc1c(F)cccc1Cl,-1.27%
16,O=C(CSCc1ccc(Cl)cc1Cl)Nc1ccccc1C(=O)Nc1ccc(C(=O)O)cc1,-3.25%
17,CCOC(=O)c1c(C2CC2)csc1NC(=O)COC(=O)c1cnc(Cl)c(Cl)c1,4.42%
18,CCOc1ccc(NC2CCN(C(C)=O)CC2)cc1,4.14%
19,COc1cccc(C2C3=C(Nc4[nH]n(-c5ccccc5)c(=O)c42)c2ccccc2C3=O)c1 (stereo not given),-1.89%
20,Oc1c(Cl)cc(Cl)cc1C=Nc1ccc(Br)cc1,5.27%
21,Cc1ccc(C(=O)Nc2ccc(O)cc2C(=O)O)cc1C,1.76%
22,CCCNc1nc(C)nc2c1cnn2CCc1ccccc1,1.42%
23,COc1ccc(Nc2nnc(SCc3cc([N+](=O)[O-])cc4c3OCOC4)s2)cc1,-5.67%
24,COC(=O)c1n[nH]nc1-c1ccccc1,2.77%
25,CCOC(=O)N1CCN(CC(=O)N2c3ccccc3CCc3ccccc32)CC1,-2.37%
26,C/C=C/C(=O)N1CC2(CC(c3cccc(NC(=O)/C(C)=C/C)c3)=NO2)C[C@H]1C(N)=O (stereo not given in full),3.31%
27,O=C(NCCCN1CCOCC1)c1sc2cc([N+](=O)[O-])ccc2c1Cl,12.9% (active)

row,Compound,inhibition
1,Cc1csc(NC(=O)c2sc3nc(-c4cccs4)ccc3c2N)n1,0.71%
2,COc1ccc(/C=N\NC(=O)c2cccc([N+](=O)[O-])c2)cc1Cn1cc([N+](=O)[O-])cn1,-3.48%
3,O=c1c(C(c2ccc(Cl)cc2)c2c(O)nc3n(c2=O)CCS3)c(O)nc2n1CCS2,9.88%
4,O=C(O)CCCCC1SCC2NC(=O)NC21 (stereo not given),-2%
5,O=C(CC1Sc2ccccc2NC1=O)Nc1cccc(C(=O)O)c1 (stereo not given),-2.21%
6,Cc1ccc(NC(=O)Cc2sc(C)nc2-c2ccc(C)cc2)cc1,-0.58%
7,Cc1cc(OCCCC(=O)NC2=NCCS2)ccc1Cl,-5.02%
8,COc1cc(/C=C2/C(=N)N3C=CSC3=NC2=O)ccc1OCCCOc1ccccc1C,-3.86%
9,CCn1c(NC(=O)c2ccc(COc3ccc(C)cc3[N+](=O)[O-])o2)nc2ccccc21,15.2% (active)
10,O=C(O)c1cc(O)c2c(c1)C(=O)c1cc(O)cc(O)c1C2=O,13.3% (active)
11,Cc1ccccc1-n1c(SCC(=O)N2CCC(C(=O)O)CC2)nnc1-c1ccncc1,1.39%
12,O=C1/C(=C\c2ccc(Br)o2)Cc2ccccc21,8.39%
13,O=C1CCN(Cc2ccccc2)S(=O)(=O)c2ccccc21,1.98%
14,CCn1cc(/C=C2/SC(=S)NC2=O)c(C)n1,13.2% (active)
15,Cc1cc(C)nc(Sc2ccc(/C=C(\C#N)C(N)=O)o2)n1,3.14%
16,C=CCN(CC=C)Cc1c(O)ccc2c1oc(=O)c1ccccc12,-2.23%
17,COc1ccccc1Nc1nc(N)nc(CN2CCOCC2)n1,-4.21%
18,CSc1ccc(/C=N/Nc2cccc(C(=O)O)c2)cc1,35.4% (active)
19,O=C(NCc1n[nH]c(=S)n1-c1ccc(F)cc1)c1ccco1,3.33%
20,Nc1c(C(=O)N2CCCCC2)sc(=S)n1-c1ccccc1,-0.25%
21,O=C1/C(=C/C=C/c2ccco2)SC(=S)N1c1ccc(O)cc1,7.16%
22,COCc1cc(C)nc(SCC(=O)Nc2ccccc2C)c1C#N,2.63%
23,CCCNC(=S)Nc1ccc(CC(=O)OC)cc1,-4.55%
24,O=C(/C=C/c1ccco1)Oc1cccc2cccnc12,14.7% (active)
25,O=c1/c(=C\c2cc([N+](=O)[O-])cc([N+](=O)[O-])c2O)sc2nc3ccccc3n12,33.8% (active)
26,Cc1nc2ccccc2cc1C(=O)N/N=C/c1cccc([N+](=O)[O-])c1,1.15%
27,Cc1ccc(C(=O)NCc2ccccn2)cc1Cl,-4.77%

row,Compound,inhibition
1,Cn1cnc([N+](=O)[O-])c1Cl,2.48%
2,CCn1c2ccccc2c2cc(/C=N/n3c(-c4cc(C)[nH]n4)n[nH]c3=S)ccc21,2.92%
3,COc1ccc(C(=O)N2CCCC(c3nc(-c4cccs4)no3)C2)cc1OC (stereo not given),13.1% (active)
4,O=C(O)COc1c(Cl)cc(/C=C2\NC(=O)NC2=O)cc1Br,3.85%
5,CCC(c1nnnn1CCC(C)C)N1CCC(C(N)=O)CC1 (stereo not given),2.94%
6,C/C=C(\C)CN1CCN(c2cc(C)ccc2C)CC1,-5.99%
7,COc1cccc(CN2CCN(S(=O)(=O)c3ccc(Br)cc3)CC2)c1,-0.5%
8,Cn1c(=O)n(C)c2cc(NC(=O)c3ccccc3[N+](=O)[O-])c(Br)cc21,-4.22%
9,COc1ccc(/C=N/N=C2/NC(=O)C(CC(=O)O)S2)cc1OS(=O)(=O)c1ccccc1 (stereo not given),3.56%
10,Cc1ccc(C2=N/C(=C\N(C)C)C(=O)O2)cc1,1.44%
11,O=C(CC1Sc2ccccc2NC1=O)Nc1cccc(-c2nnc3n2CCCCC3)c1 (stereo not given),14.3% (active)
12,O=C(NC1CCCCC1)c1cc(Cl)nc2ccccc12,1.21%
13,CN(C)C(=O)CSc1ncnc2scc(-c3ccccc3)c12,2.78%
14,Cc1cccc(-n2c(-c3ccco3)nc3ccccc3c2=O)n1,-2%
15,CCOC(=O)C1=C(NC#N)OC(C)=C(C)C1c1ccc(O)cc1 (stereo not given),-6.11%
16,O=C(O)CCSCC(=O)c1ccc2c(c1)OCCO2,-0.32%
17,COc1cc(NC(=O)c2cccs2)c(C(=O)OCC(=O)c2cc(C)n(-c3ccc(F)cc3)c2C)cc1OC,3.27%
18,Cc1cc(Cl)c(OCCN2C(=O)NC(C)(C)C2=O)c(Br)c1,-1.37%
19,COc1ccc(N2CCN(c3ccc(N)cc3C#N)CC2)cc1,-1.62%
20,CCc1nnc(NC(=O)CSc2nc3c(c(=O)n2C)SC(C)C3)s1 (stereo not given),3.46%
21,COc1ccc(F)cc1S(=O)(=O)Nc1ccc2c(c1)OCCO2,2.41%
22,CN(c1ccccc1)S(=O)(=O)c1ccc(NC(=S)Nc2ccccc2)cc1,18.1% (active)
23,O=S(=O)(Nc1ccc2c(c1)oc1ccccc12)N1CCCC1,5.63%
24,Cc1cc(C)n(-c2cc(N3CCN(S(=O)(=O)c4ccc(Cl)cc4)CC3)ccc2[N+](=O)[O-])n1,5.84%
25,C=CCn1c(C(CC(C)C)CC(C)O)n[nH]c1=S (stereo not given),-0.56%
26,COCCCNC(=O)c1cc(C)nc2ccc(F)cc12,1.65%
27,CCOC(=O)Cc1c(C)[nH]n(-c2ccccc2)c1=O,0.6%

row,Compound,inhibition
1,O=C(CN1C(=O)NC2(CCCC2)C1=O)Nc1cccc(-c2nnc3n2CCCCC3)c1,-0.57%
2,C=CCn1c(O)c(C=NCCN2CCOCC2)c(=O)[nH]c1=S,-1.69%
3,Cc1c(Nc2cc(N3CCOCC3)c3nonc3c2[N+](=O)[O-])c(=O)n(-c2ccccc2)n1C,-3.88%
4,COc1cccc(OC)c1C(=O)NC(=S)NNC(=O)[C@H]1C[C@@H]1c1ccccc1,3.93%
5,CCOC(=O)C1=C2NC(=O)c3ccccc3N2C(=O)C1,13.7% (active)
6,N#Cc1c(Nc2ccccc2)s[nH]c1=O,14.2% (active)
7,O=S(=O)(Nn1c(O)c(C=C2N=c3ccccc3=N2)sc1=S)c1ccccc1,7.14%
8,COc1ccc(NCN2C(=O)C3C4C=CC(C4)C3C2=O)cc1 (stereo not given),0.26%
9,CC(C)(C)C1CCC2(CC1)CC(=O)c1ccccc1O2 (stereo not given),0.53%
10,COc1ccc(NC(=O)c2cccs2)cc1,-2.83%
11,O=C(c1ccc([N+](=O)[O-])cc1[N+](=O)[O-])N1CCCC1,2.34%
12,c1ccc2oc(NC3=NCN(C4CCCCC4)CN3)nc2c1,0.06%
13,CC/C(=N/NS(=O)(=O)c1ccc(Cl)cc1)c1ccc(O)cc1,2.54%
14,CCOc1ccc(S(=O)(=O)N2CCN(C(=S)NC3CC3)CC2)cc1,4.79%
15,Cc1cccc(N2CCN(C(=O)N3CCOCC3)CC2)c1C,13.8% (active)
16,c1ccc(CSc2ccc(-c3cccnc3)nn2)cc1,-0.08%
17,Cc1cc(/C=N/Nc2ccc([N+](=O)[O-])cn2)c(C)n1-c1ccccc1,-0.82%
18,CCOC(=O)C1=C(C)N=C2SC(C)C(=O)N2C1c1ccc(OCC)c(OCC)c1 (stereo not given),14.7% (active)
19,O=C1NC(=O)N(c2ccc(Cl)cc2)C(=O)/C1=C\c1ccc(Sc2nc3ccccc3[nH]2)o1,12.5%
20,Cc1cc(=O)oc2cc(OCC#N)ccc12,-3.06%
21,Nc1ncc(N=Nc2cc(C(=O)O)ccc2Cl)s1,13.8% (active)
22,N#Cc1c(Nc2ccc(Cl)cc2)s[nH]c1=O,4.63%
23,O=C(NCCCN1CCCCCC1)c1ccc2c(Cl)c3c(nc2c1)CCCC3,-1.55%
24,COC(=O)c1ccc(N=NNc2ccccc2)cc1,4.94%
